# Compound activity deposited in PubChem by Broad Institute.
# An excerpt weighted towards active compounds, which were near 8.1% of everything screened.
# PD-1 reversal = reversal of PD-1 mediated T-cell inhibition; activation, % (concentration not given with the values); AID 2316; primary human CD4 T cells, PD-L1 beads, CellTiter-Glo 96 h; 29,000 tested, under 10 active; call rule not given here;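 also: 0% = median vehicle wells and 100% = positive control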
# Hedgehog inh = blocks Sonic Hedgehog signaling | Shh-LIGHT2 Gli-luciferase reporter, 30 h | inhibition, % (concentration not given with the values) | 2.1% of 22,000 active | AID 2313;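 active = mean inhibition across valid replicates above about 65%, limit read from the data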;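 also: pathway switched on by Shh-conditioned medium diluted 1 in 25 in low serum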
# MITF inh = blocks MITF activity; AID 2240; TRPM1 promoter luciferase, luminescence, 24 h; inhibition, % (concentration not given with the values); 0.28% of 37,000 active; in the data active = inhibition above about 85%;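 also: human melanocyte line stably carrying TRPM1 promoter luciferase reporter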
# NOMO-1 viab = STK33 inhibitor candidate reducing NOMO-1 cell viability | NOMO-1 AML viability, CellTiter-Glo luminescence, 72 h | AID 2330 | 7.5% of 37,000 active | inhibition, % (no concentration beside the values); in the data active = inhibition above about 80%
# Starred values were filed as active, the others as inactive; ? = inconclusive; nt = not tested or not shown.
SMILES,PD-1 reversal,Hedgehog inh,MITF inh,NOMO-1 viab
C[C@@H]1CCCCO[C@@H](CN(C)C(=O)c2ccccc2)[C@@H](C)CN([C@H](C)CO)C(=O)c2cc(NS(=O)(=O)c3ccc(F)cc3)ccc2O1,nt,2,-14,-5
CC(C)=CCOc1cc2oc(=O)ccc2cc1O,nt,7,7,109*
CCCCn1c(NCc2ccc(OC)cc2O)nc2ccccc21,nt,nt,-6,6
C[C@H]1CN([C@@H](C)CO)C(=O)c2cc(NC(=O)Nc3ccc(C(F)(F)F)cc3)ccc2O[C@H]1CN(C)Cc1ccc2c(c1)OCO2,-2,nt,-5,106*
C[C@@H]1CN([C@H](C)CO)C(=O)c2cccc(NC(=O)Nc3ccccc3)c2O[C@@H]1CN(C)C(=O)Nc1ccc(C(F)(F)F)cc1,-1,13,-5,16
CC(C)(C)C(=O)CSc1nnc(-c2ccco2)n1Cc1ccco1,0,nt,-65,37
Cc1ccc2ccc(C(Nc3ccccn3)c3ccccc3Cl)c(O)c2n1 (stereo unspecified),-11,nt,54,106*
C=C1C(=O)O[C@H]2C1C[C@@H](OC(C)=O)[C@@]1(C)[C@@H](OC(C)=O)C[C@@H](OC(C)=O)C(=C)[C@H]21 (stereo partly specified),-13,51,11,120*
c1ccc(-c2cn3c4ccccc4n(CCN4CCOCC4)c3n2)cc1,nt,nt,-5,13
C=CC(C)(CC/C=C(\C)C(O)CC=C(C)C)OC1OC(CO)C(O)C(O)C1O (stereo unspecified),nt,78*,nt,nt
C[C@@H]1CN([C@H](C)CO)C(=O)c2cc(N(C)C)ccc2O[C@H]1CN(C)S(C)(=O)=O,1,28,4,5
C[C@H]1CN([C@@H](C)CO)C(=O)Cc2cc(NC(=O)Nc3ccc(C(F)(F)F)cc3)ccc2O[C@H]1CN(C)CC1CCCCC1,-5,?,1,130*
Cc1cccc(NC(c2ccccc2[N+](=O)[O-])c2ccc3ccc(C)nc3c2O)n1 (stereo unspecified),-13,nt,53,121*
C[C@H]1CN([C@@H](C)CO)C(=O)Cc2cc(NS(=O)(=O)c3cccs3)ccc2O[C@H]1CN(C)Cc1ccc(-c2ccccc2)cc1,-2,-10,16,115*
C[C@@H]1CN([C@@H](C)CO)C(=O)c2cccc(NC(=O)CCCCCC(=O)Nc3ccccc3N)c2O[C@@H]1CN(C)Cc1ccc(Cl)c(Cl)c1,0,nt,39,126*
C[C@H](CO)N1C[C@H](C)[C@@H](CN(C)Cc2ccccc2)Oc2c(NC(=O)Nc3ccccc3)cccc2C1=O,-2,-42,-1,103*
COc1ccc(CCN2CCC(Nc3nc4ccccc4n3Cc3ccc(F)cc3)CC2)cc1,1,40,-10,114*
CC(C)NC(=O)Nc1ccc2c(c1)CC(=O)N([C@H](C)CO)C[C@@H](C)[C@@H](CN(C)Cc1ccc(-c3ccccc3)cc1)O2,-3,9,12,82*
C[C@@H]1CN([C@H](C)CO)C(=O)c2cccc(NC(=O)Nc3ccc(F)cc3)c2O[C@H]1CN(C)Cc1ccc(Cl)c(Cl)c1,-3,-26,27,96*
C[C@@H]1CN([C@@H](C)CO)C(=O)c2cc(NS(=O)(=O)c3cccs3)ccc2O[C@@H]1CN(C)Cc1ccc(-c2ccccc2)cc1,1,36,19,91*
CC(C)NC(=O)N(C)C[C@@H]1Oc2ccc(NC(=O)Cc3cn(C)c4ccccc34)cc2C(=O)N([C@@H](C)CO)C[C@@H]1C,0,nt,3,-7
C[C@@H]1CN([C@H](C)CO)C(=O)Cc2cc(NC(=O)Cc3ccccc3)ccc2O[C@H]1CN(C)CC1CC1,0,-21,4,3
Cc1cc(C)nc(SC(C)C(=O)Nc2ccc(S(N)(=O)=O)cc2)n1 (stereo unspecified),nt,nt,-10,13
C[C@@H]1CN([C@H](C)CO)C(=O)Cc2cc(NC(=O)CCC(F)(F)F)ccc2O[C@H]1CN(C)Cc1ccc(C(F)(F)F)cc1,-2,-42,5,42
O=C(CC1c2ccccc2Oc2ccccc21)Nc1ccccc1C(=O)N1CCCCC1,0,nt,1,-3
SMILES,PD-1 reversal,Hedgehog inh,MITF inh,NOMO-1 viab
Cc1c(Br)sc2sc(-c3ccnc(SCC(=O)NC(C)C)n3)c(C)c12,0,-16,19,115*
CCOC(=O)c1cc(-c2ccc(Cl)cc2)[nH]c(=O)c1C#N,0,9,7,-13
CC(C)(C)c1ccc2cc(C#N)c(C#N)cc2c1,0,-23,5,140*
O=C(CSc1nnnn1-c1ccccc1)Nc1cc(Cl)ccc1C(=O)O,3,nt,-6,0
C[C@@H]1CCCCO[C@@H](CN(C)Cc2ccc(C(=O)Nc3ccccc3N)cc2)[C@@H](C)CN([C@H](C)CO)C(=O)c2cc(NC(=O)CCC(F)(F)F)ccc2O1,-1,nt,5,127*
C[C@@H]1CN([C@H](C)CO)C(=O)Cc2cc(NC(=O)Nc3ccc(F)cc3)ccc2O[C@H]1CN(C)Cc1ccc(-c2ccccc2)cc1,-4,0,5,127*
O=C(/C=C/S(=O)(=O)c1ccc(Cl)cc1)c1ccc(F)cc1,-58,39,10,120*
S=c1nc(C23CC4CC(CC(C4)C2)C3)[nH][nH]1,3,34,-9,-1
C[C@@H]1CN([C@H](C)CO)C(=O)c2cccc(NC(=O)CCCCCC(=O)Nc3ccccc3N)c2O[C@@H]1CN(C)Cc1ccc(Cl)c(Cl)c1,0,nt,31,134*
Cc1ccc(S(=O)(=O)Nc2ccc3c(c2)C(=O)N([C@@H](C)CO)C[C@@H](C)[C@@H](CN(C)S(=O)(=O)c2c(C)noc2C)O3)cc1,1,19,1,13
C[C@@H]1CN([C@@H](C)CO)C(=O)c2cc(NC(=O)C3CC3)ccc2O[C@H]1CN(C)S(=O)(=O)c1cccs1,-3,8,-9,12
C[C@H]1CN([C@@H](C)CO)C(=O)Cc2cc(NC(=O)CCC(F)(F)F)ccc2O[C@H]1CN(C)S(=O)(=O)c1ccc(Cl)cc1,nt,-49,14,109*
CC(C)NC(=O)Nc1cccc2c1O[C@H](CN(C)S(=O)(=O)c1ccc(F)cc1)[C@@H](C)CN([C@H](C)CO)C2=O,1,-14,7,13
Cc1cc(=O)[nH]c(SCC(=O)Nc2ccccc2)n1,1,nt,12,2
COc1ccc(NC(=O)Nc2ccc3c(c2)C(=O)N([C@@H](C)CO)C[C@@H](C)[C@@H](CN(C)Cc2ccc(C(F)(F)F)cc2)O3)cc1,0,nt,34,?
